Screening data deposited in PubChem BioAssay by National Center for Advancing Translational Sciences (NCATS).
DT40 TDP1 CPT: qHTS for Inhibitors of human tyrosyl-DNA phosphodiesterase 1 (TDP1): qHTS in cells in presence of CPT. chicken DT40 Tdp1-/-;hTDP1 cells + 20 nM CPT, ATP luminescence, 48 h. Potency, µM (doses to about 46.2 µM), without a hit: top-dose activity change, negative = growth inhibition, actives largely listed as inhibitors. 12% of 420,000 active. AID 686979, 2013; also: potency is read from the fitted curve at half-maximal effect; % is scaled to controls: 0 for no effect and ±100 for the full control effect; nearly all actives have a fitted effect of over 55% in size
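Chicken DT40 Tdp1-/- cells complemented with human TDP1, 400 cells/well, exposed to compounds plus 20 nM camptothecin for at least 48 h at 37 C; viability read as ATP content by CellTiter-Glo luminescence.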
D3 antag: qHTS of D3 Dopamine Receptor Antagonist: qHTS; D(3) dopamine receptor (Homo sapiens), P35462; D3R cells, DiscoveRx beta-arrestin luminescence, antagonist mode; active compounds read low; max response, negative = inhibition, %; 2.5% of 360,000 active; AID 652054, 2013; in the data active = max response below about -50%; inconclusive = no clear call, values can overlap the other calls; also: % is scaled to controls: 0 for no effect and ±100 for the full control effect
Target sequence (P35462 whole entry, looked up): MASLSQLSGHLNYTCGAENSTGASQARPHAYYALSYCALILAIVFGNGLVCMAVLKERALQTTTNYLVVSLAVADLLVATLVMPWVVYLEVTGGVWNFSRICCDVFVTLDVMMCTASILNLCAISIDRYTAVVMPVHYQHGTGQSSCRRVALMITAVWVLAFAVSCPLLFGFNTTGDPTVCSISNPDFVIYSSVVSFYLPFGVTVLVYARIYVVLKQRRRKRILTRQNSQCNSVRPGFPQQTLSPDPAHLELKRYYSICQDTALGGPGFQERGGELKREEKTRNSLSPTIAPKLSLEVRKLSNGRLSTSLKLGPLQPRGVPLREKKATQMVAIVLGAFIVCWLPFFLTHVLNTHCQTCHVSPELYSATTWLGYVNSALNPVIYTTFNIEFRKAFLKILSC
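Cells plated overnight at 1500 cells/well, then exposed to library compounds with dopamine controls for 90 minutes at 37 degrees C. DiscoveRx reagent added for 30–60 minutes at room temperature; luminescence read, quantitative HTS format.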
TDP1 cell noCPT: qHTS for Inhibitors of human tyrosyl-DNA phosphodiesterase 1 (TDP1): qHTS in cells in absence of CPT; 15% of 420,000 active; Potency, µM (titrated, usually from 46.2 µM), without a hit: at the top dose activity change, negative = growth inhibition, actives largely listed as inhibitors; DT40 Tdp1-/- hTDP1 cells, no CPT, ATP luminescence, 48 h; AID 686978, 2013; also: potency is read from the fitted curve at half-maximal effect; % is scaled to controls: 0 for no effect and ±100 for the full control effect; nearly all actives have a fitted effect of over 55% in size
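Readout: luminescence from CellTiter-Glo after 30 min in the dark at RT. Cells: DT40 Tdp1-/- with stable hTDP1, 400/well. Exposure: compounds alone, ≥48 hr, 37 °C.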
IL-1B inflam inh: qHTS for Inhibitors of Inflammasome Signaling: IL-1-beta AlphaLISA Primary Screen. THP-1 LPS/ATP IL-1B secretion, AlphaLISA, 16 h; active compounds read low. activity change, % at 57.5 µM. 4.7% of 360,000 active; in the data active = activity change below about -50%; inconclusive = mostly about -30% to -49%; also: % is scaled to controls: 0 for no effect and ±100 for the full control effect
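THP-1 cells pretreated 1 hr with compounds (up to 57.5 uM final), then stimulated with LPS (250 ng/mL final) plus ATP (1.25 mM final); secreted IL-1B measured by AlphaLISA after 16 hr, decreased signal indicating inhibition.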
ClpP mod: qHTS Assay for Activators of ClpP; Potency, µM (doses to about 57.5 µM), inactives show top-dose activity change, negative = active; 1.9% of 340,000 active; purified B. subtilis ClpP, FRET peptide cleavage, 20 min; ATP-dependent Clp protease proteolytic subunit (Bacillus subtilis (strain 168)), P80244; active = well fitted falling curve with a large enough effect; inconclusive = small, poorly fitted or top-dose-only effect; inactive = no such curve, though single readings can be large or run the other way; also: potency is read from the fitted curve at half-maximal effect; the source files actives as falling curves though it sought activators and does not explain the sign; nearly all actives have a fitted effect of over 65% in size
Target sequence (P80244 whole entry, looked up): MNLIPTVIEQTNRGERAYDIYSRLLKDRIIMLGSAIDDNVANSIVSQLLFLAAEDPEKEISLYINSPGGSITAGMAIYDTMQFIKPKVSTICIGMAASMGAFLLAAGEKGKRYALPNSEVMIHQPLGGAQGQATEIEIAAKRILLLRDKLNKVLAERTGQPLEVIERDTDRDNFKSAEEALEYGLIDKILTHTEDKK
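Purified B. subtilis ClpP, 10 microg/mL final in Tris/HCl pH8 with KCl, BSA, glycerol and Tween-20, cleaved an Abz/nitrotyrosine-quenched decapeptide. Fluorescence (ex 320, em 430) was read at 0 and 20 min at room temperature. Delta was normalized to 5.8 microM ADEP and DMSO/no-enzyme controls.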
D3 ag: qHTS of D3 Dopamine Receptor Agonist: qHTS; D(3) dopamine receptor (Homo sapiens), P35462; max activation, %; 0.58% of 410,000 active; D3R DiscoveRx beta-arrestin cells, luminescence, 90 min; in the data active = max activation above about 30%; also: 0% is about no effect
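Agonist-mode cell screen: cells plated at 1500/well and incubated overnight at 37 °C, then exposed to library compounds for 90 min at 37 °C. Detection reagent was added for 30–60 min at room temperature, and luminescence was read.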
The depositor's hits bear a star; [ ] = another dose, or the depositor's remark. Sampled rows, rich in hits. Any-hit rate of the full collection: about 21%. Unless noted, calls follow the shape of the dose curve; as a rule, active = well fitted inhibition curve with a large enough effect; inconclusive = small, poorly fitted or top-dose-only effect; inactive = flat fitted curve, though single readings scatter.

Oc1ccccc1/C=N/Nc1ncc(Br)cn1 was read as DT40 TDP1 CPT 9.2µM*, D3 antag -20, TDP1 cell noCPT 7.3µM*, IL-1B inflam inh 15, ClpP mod 0% and D3 ag -1.
For COc1ccc(NC(=O)c2cccs2)cc1OC the results were DT40 TDP1 CPT -7%, D3 antag -11, TDP1 cell noCPT -2%, IL-1B inflam inh -7, ClpP mod -1% and D3 ag -14.
Screening CCOC(=O)c1ccc(Nc2nc(C)cc(C)n2)cc1 returned DT40 TDP1 CPT -3%, D3 antag 18, TDP1 cell noCPT -18%, IL-1B inflam inh 0, ClpP mod -3% and D3 ag -4.
Screening COC(=O)Oc1ccccc1C(=O)O returned DT40 TDP1 CPT 6% and TDP1 cell noCPT 2%.
`CCOC(=O)c1cnc(SC2CC(=O)N(c3ccc(C)cc3)C2=O)nc1N` (configuration not stated) gave DT40 TDP1 CPT 3.3µM*, D3 antag 11, TDP1 cell noCPT 4.1µM*, IL-1B inflam inh 0, ClpP mod -1% and D3 ag 5.
`CCOC(=O)c1ccc(NC(=S)N(CCN2CCCCCC2)Cc2cccs2)cc1` gave DT40 TDP1 CPT inconclusive, D3 antag -75*, TDP1 cell noCPT 15µM*, IL-1B inflam inh -3 and D3 ag -16.
`CNC(=S)NCCc1c[nH]c2ccc(OC)cc12` gave DT40 TDP1 CPT -4%, D3 antag -22, TDP1 cell noCPT -1%, IL-1B inflam inh -17, ClpP mod -2% and D3 ag -8.
For CC1(C(=O)NS(=O)(=O)Cc2cccc(Cl)c2)CCN1C(=O)c1ccc(C2CCCCC2)cc1 (configuration not stated) the results were DT40 TDP1 CPT -22%, D3 antag 0, TDP1 cell noCPT -3%, IL-1B inflam inh 6, ClpP mod -2% and D3 ag -3.
For COc1ccc(-n2nnnc2-c2cnc(N3CCCC3)nc2C(F)(F)F)cc1 the results were DT40 TDP1 CPT 8.2µM*, D3 antag -10, TDP1 cell noCPT 9.2µM*, IL-1B inflam inh -55*, ClpP mod -5% and D3 ag 1.
`Cc1ccc(S(=O)(=O)N2CCOC2CNC(=O)C(=O)NCCc2c[nH]c3ccccc23)cc1` (configuration not stated) gave DT40 TDP1 CPT inconclusive, D3 antag 21, TDP1 cell noCPT inconclusive, IL-1B inflam inh 11, ClpP mod -2% and D3 ag 4.
Cc1ccsc1C1Cc2c(C(=O)NCc3cccnc3)c(=O)cc(C)n2-c2ccccc2S1 (configuration not stated) was read as DT40 TDP1 CPT -1%[9.04 µM] and TDP1 cell noCPT -17%.
For Cc1nc(-c2coc3c(CN(C)C)c(O)ccc3c2=O)cs1 the results were DT40 TDP1 CPT inconclusive, D3 antag -6, TDP1 cell noCPT -11%, IL-1B inflam inh 28, ClpP mod 32µM* and D3 ag 19.
Screening Cc1ccc(OCC(=O)N/N=C\c2ccc(-c3cccc(C(=O)O)c3)o2)c(C)c1 returned DT40 TDP1 CPT -9%, D3 antag 30, TDP1 cell noCPT -19%, IL-1B inflam inh 0, ClpP mod inconclusive and D3 ag 4.
Screening CN1C(=O)c2ccccc2N(C)C1c1ccc2c(c1)OCO2 (configuration not stated) returned DT40 TDP1 CPT -16%, D3 antag 39, TDP1 cell noCPT inconclusive, IL-1B inflam inh 11, ClpP mod 25µM* and D3 ag -4.
O=C1CN(C(=O)COc2ccc(Cl)c(Cl)c2)c2ccccc2N1 was read as DT40 TDP1 CPT -10%, D3 antag 5, TDP1 cell noCPT -20%, IL-1B inflam inh -3, ClpP mod 2% and D3 ag 0.
For N#Cc1ccc(-n2c(-c3ccccc3)nnc2-c2ccccc2)cc1C#N the results were DT40 TDP1 CPT inconclusive, D3 antag 19, TDP1 cell noCPT 16µM*, IL-1B inflam inh -74*, ClpP mod inconclusive and D3 ag 2.
For CC1CCC(C(=O)NC(C(=O)OCC(=O)c2ccccc2)C(C)C)CC1 (configuration not stated) the results were DT40 TDP1 CPT 18µM*, TDP1 cell noCPT 18µM*, ClpP mod 0% and D3 ag -12.
Screening COc1ccccc1CNc1nc(-c2ccco2)nn1C(=O)c1cc(OC)c(OC)c(OC)c1 returned DT40 TDP1 CPT -22%, TDP1 cell noCPT -19%, ClpP mod -12% and D3 ag 8.
Screening COC(=O)N1CCC2(CCCN(C(=O)Nc3cccc(C#N)c3)C2)CC1 returned DT40 TDP1 CPT 1% and TDP1 cell noCPT -9%.
Cc1nc2ccc(F)cc2cc1C(=O)NCc1ccco1 was read as DT40 TDP1 CPT -25%, D3 antag -30, TDP1 cell noCPT -22%, IL-1B inflam inh -16, ClpP mod 0% and D3 ag -2.
Screening N#Cc1nc(COc2ccc(F)cc2)oc1N1CCC(Cc2ccccc2)CC1 returned DT40 TDP1 CPT inconclusive, D3 antag 4, TDP1 cell noCPT inconclusive, IL-1B inflam inh inconclusive, ClpP mod -4% and D3 ag -4.
Screening COc1ccc(C2=CC(c3ccc(N(C)C)cc3)n3nnnc3N2)cc1 (configuration not stated) returned DT40 TDP1 CPT inconclusive, TDP1 cell noCPT inconclusive, ClpP mod -7% and D3 ag 3.
For CCc1ccc(NC(=O)CN2CCN(Cc3ccccc3)S2(=O)=O)cc1 the results were DT40 TDP1 CPT -17%, TDP1 cell noCPT -24%, ClpP mod -1% and D3 ag -8.
`C/C(Cn1nnc([N+](=O)[O-])n1)=N\NC(=O)c1ccc(C)cc1` gave DT40 TDP1 CPT 13µM*, D3 antag 3, TDP1 cell noCPT 15µM*, IL-1B inflam inh 41, ClpP mod 1% and D3 ag -8.
